Only some compounds are listed: those with a hit (about 10% of all), similar ones and a draw of the others.
Sfp PPTase inh: qHTS Assay for Inhibitors of Bacillus subtilis Sfp phosphopantetheinyl transferase (PPTase). 4'-phosphopantetheinyl transferase ffp (Bacillus subtilis), Q9F4F7. Biochemical Sfp PPTase activity, qHTS. Potency, µM, hits mostly inhibitors. actives 3.5% (n = 310,000). AID 1490, 2009;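 note: the enzyme is Sfp with the accession as filed and its product quenches rhodamine fluorescence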
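After 15 min at room temperature with compound, 15 nM Sfp received 5 uM rhodamine-CoA plus 12.5 uM BHQ-2-ybbR (50 mM Hepes pH 7.6, 10 mM MgCl2). Rate came from the fluorescence difference over 30 min, ex 525/em 598 nm.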
PLK1 PBD inh: qHTS for Inhibitors of PLK1-PDB (polo-like kinase 1 - polo-box domain): Primary Screen | Serine/threonine-protein kinase PLK1 (Homo sapiens), P53350 | Plk1 PBD binding of FITC phosphopeptide, fluorescence polarization | Potency, µM, actives largely listed as inhibitors | actives 2.8% (n = 360,000) | AID 720504, 2013; note: series mostly up to about 57 µM; nearly all actives have a fitted effect of over 65% in size
CCT modulator: High-Throughput Screening for Modulators of Cytosolic Chaperonin Activity; activity change, % (test concentration not listed), hits read low; actives 0.3% (n = 360,000); AID 651819, 2012; purified chaperonin ATPase assay, HTRF ADP detection, 30 min; in the data active = activity change below about -30%
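Nucleotide hydrolysis assay: TRiC at 20–40 nM final (set by batch activity) with 10 uM ATP, 30 min at 37 °C, in presence of 76 uM compound. Detection by competitive ADP HTRF, 30 min ambient.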
VDR inhibitor: Inhibitors of the vitamin D receptor (VDR): qHTS; VDR-SRC2-3 peptide fluorescence polarization, 2 h; Potency, µM, hits mostly inhibitors; actives 0.93% (n = 400,000); AID 504847, 2011
Target sequence (P11473 whole entry, looked up): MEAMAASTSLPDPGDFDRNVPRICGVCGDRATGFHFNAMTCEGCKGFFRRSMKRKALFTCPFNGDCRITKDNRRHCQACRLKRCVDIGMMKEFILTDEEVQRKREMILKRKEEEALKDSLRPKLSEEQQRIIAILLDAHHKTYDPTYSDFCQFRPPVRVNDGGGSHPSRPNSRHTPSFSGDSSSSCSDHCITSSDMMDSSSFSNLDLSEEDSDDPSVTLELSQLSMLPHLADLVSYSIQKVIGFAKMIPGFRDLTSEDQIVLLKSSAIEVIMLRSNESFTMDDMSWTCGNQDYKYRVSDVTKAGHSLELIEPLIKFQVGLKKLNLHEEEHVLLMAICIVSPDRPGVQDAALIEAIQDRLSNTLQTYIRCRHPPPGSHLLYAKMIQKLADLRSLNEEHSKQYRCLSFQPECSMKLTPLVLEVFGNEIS
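Inhibition of the VDR/SRC2-3 peptide interaction is quantified by fluorescence polarization. Compounds (23 nl, pintool) incubate with the reagents for 2 hours at ambient room temperature.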
MmCpn inh: Inhibitors of TCP-1 ring complex (TRiC) of Methanococcus maripaludis (MmCpn): qHTS. Chaperonin Mm-Cpn (Methanococcus maripaludis). purified Mm-Cpn ATPase, ADP Transcreener TR-FRET. Potency, µM (doses to about 76.9 µM), hits mostly inhibitors. actives 0.031% (n = 330,000); note: nearly all actives have a fitted effect of over 80% in size
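ATPase read-out: TR-FRET ADP immunoassay (anti-ADP Eu cryptate vs ADP-d2), ex 320 nm, em 590/665 nm; signal drops as ADP forms. Enzyme 25 nM, ATP 10 uM, 30 min at 37°C after 10 min compound preincubation.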
G9a inh: qHTS Assay for Inhibitors of Histone Lysine Methyltransferase G9a; G9a H3K9 monomethylation, AlphaScreen, 2 h; AID 504332, 2011; Potency, µM (series often up to 102 µM), hits mostly inhibitors; actives 8.8% (n = 350,000); Histone-lysine N-methyltransferase EHMT2 (Homo sapiens), Q96KQ7; note: nearly all actives have a fitted effect of over 75% in size
Target sequence (Q96KQ7 913-1193 limits assumed): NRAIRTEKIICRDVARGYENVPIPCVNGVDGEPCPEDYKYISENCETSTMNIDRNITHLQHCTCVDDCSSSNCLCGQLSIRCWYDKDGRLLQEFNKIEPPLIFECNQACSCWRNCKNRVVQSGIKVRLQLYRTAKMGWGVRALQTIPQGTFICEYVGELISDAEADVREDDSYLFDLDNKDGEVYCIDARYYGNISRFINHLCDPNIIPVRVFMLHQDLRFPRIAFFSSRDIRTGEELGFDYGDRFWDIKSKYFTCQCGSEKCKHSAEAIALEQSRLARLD
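Quantitative HTS format: methyltransferase activity on a biotin-tagged H3K9 peptide is measured by AlphaScreen, using a rabbit anti-monomethyl-H3K9 antibody with streptavidin donor and anti-IgG acceptor beads. Final levels are 20 nM enzyme, 500 nM peptide, 20 uM SAM; 2 h RT.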
Numbers stand for hits; n = inactive; u = inconclusive; x = no result given; ! = a repeat was not active; [ ] = another dose, or the depositor's remark. Unless noted, calls come from the whole dose curve; as a rule, active = well fitted curve in the direction sought with a large enough effect; inconclusive = small, poorly fitted or top-dose-only effect, or another doubt; inactive = no such curve, though single readings can be large; an effect the other way counts as inactive or inconclusive.

SMILES	Sfp PPTase inh	PLK1 PBD inh	CCT modulator	VDR inhibitor	MmCpn inh	G9a inh
CC1(C)Cc2nc3sc4c(SCC(=O)NCc5ccco5)ncnc4c3cc2CO1	u	n	n	n	n	u
N#Cc1ccsc1NC(=O)c1cnccn1	50.1µM	n	n	n	n	3.55µM
O=C(NC(=S)Nc1ccc(Cc2ccncc2)cc1)c1ccccc1F	n	u	n	n	n	79µM
Nc1c(C(=O)NCc2ccc(Cl)cc2)sc2nc3c(c(C(F)(F)F)c12)CCC3	n	n	n	n	n	45µM
CNC(=S)/N=C(/Nc1ccccc1)c1ccccc1	n	n	n	n	n	7.94µM
CNC(=O)[C@H](C)[C@H]1C[C@]1(C)[C@H](NC(=O)OCc1ccccc1)c1ccccc1	n	x	x	x	x	x
O=C(C1CCN(C2CC(=O)N(c3cccc(Cl)c3)C2=O)CC1)N1CCCCCC1 (stereo not drawn)	n	n	n	n	n	10µM
CCOc1ccc(C2CC(=O)Nc3c2c(=O)[nH]c2ncnn32)cc1 (stereo not drawn)	x	x	x	n	x	u
Nc1ccc(O)c2c(=O)cc(-c3ccccc3Cl)oc12	n	n	n	n	n	16µM!
C=CCn1c(N)c(C(=O)NCCC2=CCCCC2)sc1=S	25µM	7.5µM	n	u	n	u
COCCNC(=O)C/C(C)=N/NC(=O)C(=O)NC1CCCCC1	n	24µM	n	n	n	x
CCCCC[n+]1cccc2c3ccccc3ccc21	n	n	n	n	n	50.1µM
CCOc1cc(C(=O)NCCc2csc3nc(-c4ccccc4F)nn23)cc(OCC)c1OCC	x	x	x	n	x	n
Cc1ccc(-c2cn3c(n2)sc2cc(C(=O)NC(C)C45CC6CC(CC(C6)C4)C5)ccc23)cc1 (stereo not drawn)	x	x	x	n	x	n
COc1ccc(N2CCN(C(=O)CSc3nc(C)cs3)CC2)cc1	x	n	n	n	n	45µM
O=c1c2sc3ccccc3c2n(Cc2ccccc2)c(=O)n1CCc1ccccc1	x	x	x	n	x	n
Nc1c(C(=O)Nc2ccccc2)sc2nc(-c3ccco3)ccc12	7.94µM	n	n	n	n	11.2µM
Cc1c(-c2n[nH]c(=S)n2-c2ccc(C(F)(F)F)cc2)nnn1-c1ccccc1	n	n	n	n	n	10µM
O=[N+]([O-])c1ccc(CN2CCCCCC2)s1	u	n	n	n	n	10µM
Cc1nncn1-c1ccc(C(=O)Nc2cc(F)ccc2F)cc1	x	x	x	n	x	n
Cc1c(C(=O)N2CCN(c3cccc(Cl)c3)CC2)cccc1[N+](=O)[O-]	n	30µM	n	u	n	u
CCCn1nc(C(=O)N(C)CC(=O)Nc2ccc(OCC)c(OCC)c2)c2ccccc2c1=O	x	n	n	n	n	n[12.7 µM]
O=C1CN=C(Nc2ccccc2)N1Cc1cccs1	n	n	n	n	n	79µM
Cc1cc(N/N=C/c2cccc(Cl)c2)nc(NCc2ccccc2)n1	u	n	n	n	n	n
CCOC(=O)c1ccc(N2Cc3ccccc3C2=NC(=O)c2cccc([N+](=O)[O-])c2)cc1	x	n	n	n	x	x
SMILES	Sfp PPTase inh	PLK1 PBD inh	CCT modulator	VDR inhibitor	MmCpn inh	G9a inh
CCCc1nnc(NS(=O)(=O)c2ccc(OC)cc2)s1	u	u	n	n	n	45µM
CC(C)NC(=O)N1CCC2(CC1)CCN(C(=O)c1ccncc1)CC2	n	x	x	n	x	n[12.7 µM]
O=C(O)CCC(=O)c1cccc2ccccc12	n	n	n	n	n	n
O=C(Nc1ccc2oc(-c3cccc(F)c3)nc2c1)c1ccc2ccccc2c1	x	x	x	n	x	u
Cc1cc(C)cc(N(CC(=O)Nc2c(C)cc(C)cc2C)S(=O)(=O)c2c(C)nn(C)c2C)c1	x	x	x	n	x	n
Cc1c(NC(=S)NC(=O)c2cccc([N+](=O)[O-])c2)c(=O)n(-c2ccccc2)n1C	n	n	n	n	n	45µM
CCn1c2ccccc2c2cc(CN3CCN(Cc4cc(OC)c(O)c(OC)c4)CC3)ccc21	x	x	x	n	x	0.708µM
COc1ccccc1-n1nnnc1SCC(=O)Nc1ccc(C)c(N)c1	79µM	n	n	n	n	u
Cc1cc(NC(=O)CSc2nnc(-c3ccccc3)n2C)no1	n	24µM	n	n	n	n
Cc1ccc(/C=C/c2onc(C)c2S(=O)(=O)N2CCC(C(=O)NCC(C)c3ccccc3)CC2)cc1 (stereo not drawn)	x	x	x	n	x	n
CCOc1cc(/C=C2\N=C(SC)SC2=O)cc([N+](=O)[O-])c1OC(C)=O	u	u	n	n	n	14µM
Cc1ccsc1CN(C(=O)c1oc2cc(Br)ccc2c1C)C1CCS(=O)(=O)C1 (stereo not drawn)	x	x	x	n	x	n
Cc1cc(C)c(C(=O)COc2cccnc2[N+](=O)[O-])cc1C	56µM	u	n	u	n	7.1µM
O=[N+]([O-])c1ccc(Cl)c(S(=O)(=O)Nc2cccc(-c3ccc(N4CCCC4)nn3)c2)c1	x	n	n	n	n	40µM
COc1cc(/C=C(\C#N)C(=O)NCc2ccccc2)ccc1OCc1ccc(C(=O)O)cc1	n	19µM	n	u	n	n
Cc1ccnc2nc(C(=O)Nc3nnc(CC(C)C)s3)nn12	u	n	n	n	n	25µM
CCc1nnc2n1N=C(c1ccc(Br)cc1)CS2	n	n	n	n	n	n
Cc1c(Cl)cccc1NC(=O)CC(c1ccc(F)cc1)N1Cc2ccccc2C1=O (stereo not drawn)	x	x	x	n	x	u
CCOC(=O)CSc1nnc(CSc2nc(C)cc(C)n2)n1Cc1ccco1	20µM	n	n	n	n	u
Cc1cc(C)c2nc(SCC(=O)NC(=O)c3cccn3C)cc(C)c2c1	n	n	n	n	n	u
CCOC(=O)CSc1nc2c(sc(=S)n2-c2ccccc2OC)c(=O)n1Cc1ccco1	n	u	n	n	n	45µM
Cc1ccc(S(=O)(=O)CCC(=O)OCC(=O)N2CCN(c3ccccc3)CC2)cc1	x	n	n	n	n	n[2.33 µM]
O=C(NCCC1=CCCCC1)c1ccc(-n2cncn2)c([N+](=O)[O-])c1	x	n	n	n	n	n
